About 83,000 compounds went through this panel and 20% of them were active in at least one assay; those are over-represented in the sample as a whole.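 A percent growth of 40 corresponds to 60% growth inhibition; 0 means no net growth; -100 means all cells died. Active threshold: below 10.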 A number with no mark means an inactive call. Active and inactive are the calls of the source.

Holding throughout (test): NCI-60 one-dose screen, 48 h (100 = growth as untreated, 0 = no growth, -100 = all killed)
The test system of assay [1] is HT29 colon. The conditions noted are these: 10 µM unless noted.
The subject of assay [2] is SNB-75 CNS. Particulars: 10 µM unless noted.
In assay [3] the test system is SNB-19 CNS. Particulars: 10 µM unless noted.
In assay [4] the test system is U251 CNS. Particulars: 10 µM unless noted.
Assay [5] relates to PC-3 prostate. Particulars: 10 µM unless noted.
Assay [6] has as its system SK-MEL-5 melanoma. The conditions noted are these: 10 µM unless noted.
Assay [7] relates to UACC-62 melanoma. Particulars: 10 µM unless noted.
Assay [8] relates to LOX IMVI melanoma. The conditions noted are these: 10 µM unless noted.
The subject of assay [9] is SK-MEL-28 melanoma. The conditions noted are these: 10 µM.
Assay [10] concerns SK-MEL-2 melanoma. The conditions noted are these: 10 µM unless noted.
The test system of assay [11] is EKVX NSCLC. The conditions noted are these: 10 µM unless noted.
Assay [12] relates to SN12C renal. The conditions noted are these: 10 µM unless noted.
Assay [13] has as its system UO-31 renal. The conditions noted are these: 10 µM unless noted.
In assay [14] the test system is TK-10 renal. The conditions noted are these: 10 µM unless noted.
The test system of assay [15] is ACHN renal. Particulars: 10 µM unless noted.
Assay [16] deals with CAKI-1 renal. Particulars: 10 µM unless noted.
Assay [17] has as its system A498 renal. Particulars: 10 µM unless noted.
The test system of assay [18] is CCRF-CEM leukemia. Particulars: 10 µM unless noted.
In assay [19] the test system is MOLT-4 leukemia. Particulars: 10 µM unless noted.
Assay [20] concerns SR leukemia. The conditions noted are these: 10 µM unless noted.

As for `CC1=C(C(=O)OCC2CCN(C(=O)OC(C)(C)C)CC2)[C@H](c2cccc(C#N)c2)C2=C(CC(C)(C)CC2=O)N1`, the growth in [1] is 30.9%; in [2] it was 62.5%; in [3] it was 51.7%; in [4] it was 47.6%; in [5] it was 59.4%; in [6] it was 20.5%. In addition, the growth in assay [7] was 43.5%; in [8], 15.2%; in [9], 68.4%; in assay [10] it was 75.3%; in [11], 62.6%; in assay [12] it was 52.9%. The growth in assay [13] is 57.8%; in [14], 69.7%; in assay [15], 35.4%; in assay [16] it was 52.4%; in assay [17] it was 68.3%; in assay [18] it was 40.5%. Moreover, the growth in assay [19] was 25.3%.
Regarding `O=C(NN1C(=O)CSC1c1ccc(Cl)cc1)c1[nH]c2ccc(F)cc2c1-c1ccccc1` (centres undefined), the growth in assay [1] was 19.2%; in assay [2], 59.2%; in assay [3] it was 64.2%; in assay [4], 49.6%; in assay [5] it was 42.7%; in assay [6], 75%. In addition, the growth in assay [7] was 48.7%; in [8], 60.9%; in [9] it was 101%; in [10], 49.3%; in assay [11], 49.3%; in assay [12], 44.1%. In addition, the growth in [13] was 36.3%; in assay [14] it was 66.9%; in assay [15] it was 43.8%; in assay [16], 32.1%; in assay [17] it was 84.3%; in [18], 34.3%. Besides, the growth is 34.1% in assay [19] and 48.9% in assay [20].
On to `O=C(Nc1ccc(Cl)cc1F)c1cc(Br)ccc1O`, for which the growth in assay [1] was 42.4%; in [2], -13.6% (active); in assay [3], 20.4%; in assay [4], 1.1% (active); in assay [5], -0.306% (active); in [6] it was -87.2% (active). In addition, the growth is -21.8% (active) in assay [7]; 16.1% in assay [8]; 13.2% in assay [9]; -16.3% (active) in assay [10]; 9.24% (active) in [11]; 1.01% (active) in assay [12]. For the same compound, the growth was 5.96% (active) in [13]; 5.64% (active) in assay [14]; 2.84% (active) in assay [15]; -10.7% (active) in assay [16]; -62.9% (active) in [17]; 15.1% in assay [18]. The growth in assay [19] was 0.561% (active).
On to `Cc1cc2c(c(C)c1Cl)C(=O)/C(=C/c1cccc([N+](=O)[O-])c1)O2`, for which the growth is 95.4% in assay [1]; 102% in assay [2]; 96.8% in [3]; 93% in assay [4]; 100% in assay [5]; 96.6% in assay [6]. The growth is 82% in [7]; 102% in assay [8]; 102% in [9]; 97.7% in [10]; 98.3% in assay [11]; 96.9% in assay [12]. The growth in assay [13] is 96.2%; in [14], 129%; in [15], 107%; in assay [16], 91.6%; in assay [17], 95.6%; in assay [18] it was 102%. Further, the growth in assay [19] was 90.5%; in [20], 85.5%.
As for `O=C(c1nc2ccccc2[nH]1)C1C(c2cccc([N+](=O)[O-])c2)C2CC3CCCCC3N2[C@@]12C(=O)Nc1cc(Cl)ccc12` (some centres undefined), the growth is 13.5% in [1]; 15.1% in [2]; 39.1% in assay [3]; 32.4% in assay [4]; 19.6% in assay [5]; 45.4% in assay [6]. Besides, the growth in assay [7] is 33.5%; in assay [8], 19.7%; in assay [9], 55.3%; in assay [10], 41.4%; in assay [11], 31.3%; in [12], 33.2%. The growth is -19.5% (active) in assay [13]; 46.9% in assay [14]; 21.2% in assay [15]; 12.2% in [16]; -1.86% (active) in assay [17]; 25.5% in assay [18]. Further, the growth in assay [19] was 8.76% (active); in [20], 6.09% (active).
As for `Nc1ccc(-n2c(=O)oc3ccc(Cl)cc3c2=O)c(Cl)c1`, the growth is 3.86% (active) in assay [1]; -41.3% (active) in assay [2]; 16.2% in assay [3]; -8.77% (active) in assay [4]; 2.14% (active) in assay [5]; -83.9% (active) in assay [6]. Further, the growth in [7] is -34.9% (active); in assay [8], 0.455% (active); in assay [9], -10.6% (active); in assay [10] it was -31.6% (active); in [11], 4.42% (active); in assay [12], -0.532% (active). The growth in [13] is 0.242% (active); in [14], 8.25% (active); in assay [15], 5.28% (active); in assay [16], -21.5% (active); in assay [17], -67% (active); in assay [18] it was 0.0077% (active).
With `COc1ccc(C2Nc3nc(OC)n(C)c(=O)c3N=C3c4ccccc4C(=O)C32)cc1` (centres undefined), the growth was 113% in assay [1]; 77.4% in assay [2]; 91.8% in assay [3]; 90.8% in assay [4]; 87.8% in [5]; 95% in [6]. Further, the growth was 93.1% in [7]; 87.7% in assay [8]; 106% in [9]; 89.7% in [10]; 81.9% in [11]; 86.6% in assay [12]. For the same compound, the growth in [13] was 94.2%; in assay [14], 124%; in [15] it was 85.3%; in [16] it was 54.4%; in assay [17], 105%; in [18], 87.9%.
For `CCOC(=O)c1c2c(c(C)n1Cc1ccc(OC)cc1)-c1oncc1CC2`, the growth in assay [1] was 89.1%; in assay [2], 72.9%; in assay [3] it was 81.8%; in assay [4], 86.3%; in [5], 99.6%; in assay [6] it was 98.1%. For the same compound, the growth is 110% in [7]; 76.6% in [8]; 138% in [9]; 120% in [10]; 94.3% in assay [11]; 175% in assay [12]. Also, the growth in [13] is 65.3%; in assay [14] it was 102%; in assay [15], 91.3%; in assay [16], 70.6%; in assay [17], 91.9%; in assay [18], 93.3%. The growth in assay [19] was 85.3%; in assay [20], 85.4%.

The record behind these values is PubChem BioAssay (NCI).
